Assay results published in PubChem BioAssay (NCATS).
“And” between values parts separate entries of the source, which are not always exact repeats. Equal entries are not always repeated. Inconclusive results are not listed. The source made the active and inactive calls. Calls come from the whole dose curve. Peptide text beside a SMILES is read from it.

Assay: Primary qHTS to identify inhibitors of SARS-CoV-2 cell entry (AID 1645846); note: nearly all actives have a fitted effect of over 45% in size
Conditions: SARS-CoV-2 pseudovirus cell entry assay, luminescence; activity change, negative = inhibition: at 57.1 µM (top of the series) unless noted
Source text: Assay Provider: Wei Zheng, Ph.D.
National Center for Advancing Translational Sciences, National Institute of Health, Rockville, MD.
SARS-CoV-2 spike protein, within the viral envelope, mediates viral attachment and infection of host cells. The SARS-CoV-2 spike protein specifically binds to the host receptor ACE2 (Angiotensin-converting enzyme 2). This interaction promotes endocytosis of the viral particle, additional events lead to viral-host cell membrane fusion and release of the viral contents, allowing viral replication.
While SARS-CoV-2 requires BSL-3 facilities for live virus work, pseudotyped partices (PP) that incorporate SARS-CoV-2 spike proteins without replication elements could facilitate studies on viral entry mechanisms in a BSL-2 setting. This PP cell entry assay could also enable screening of small molecule compound libraries in BSL-2 setting to identify inhibitors of SARS-CoV-2 cell entry.
PROTOCOL TABLE (format as described by Inglese J, Shamu CE and Guy RK. 2007)
SEQUENCE No. (e.g., 1, 2, 3, etc.); […] (e.g., Cells, Incubation, Reagent, etc.); VALUE and DESCRIPTION.
1. Cells. Seed 1500 HEK293-ACE2 cells (Expi293F with stable expression of human ACE2) in 2 uL/well media (DMEM, 10% FBS, 1x L-glutamine, 1x Pen/Strep, 1 ug/ml puromycin) in white 1536-well assay plates (Greiner #782073).
2. Incubation. Incubate at 37C with 5% CO2 overnight (~16 h).
3. Compounds. Dispense 23 nL/well compounds in DMSO via pin transfer.
4. Incubation. Incubate for 1 hr at 37C 5% CO2.
5. Reagent. Dispense 2 uL/well of SARS-CoV-2-S pseudotyped particles. [a] PPs are produced with murine leukemia virus pseudotyping. [b] SARS-CoV-2-S is Wuhan-Hu-1 sequence (BEI #NR-52420) with C-terminal 19 amino acid truncation.
6. Centrifuge. […]
7. Incubation. Incubate at for 48 hr at 37C 5% CO2
8. Centrifuge. Remove supernatant with gentle centrifugation using a Blue Washer (BlueCat Bio).
9. Reagent. Dispense 4 uL/well of Bright-Glo Luciferase detection reagent (Promega #E2620).
10. Incubation. Incubate for 5 min at room temperature.
11. Detection. Read luminescence signal (Viewlux plate reader, PerkinElmer). Data was normalized with wells containing SARS-CoV-2-S PP as 100%, and wells containing bald PP (no fusion protein) as 0%.
Potency is the fitted concentration of half-maximal effect.

SMILES	activity change, negative = inhibition	Potency	outcome
COc1cc2c(cc1O)CCN[C@]21CS[C@@H]2c3c(OC(C)=O)c(C)c4c(c3[C@H](COC1=O)N1[C@@H]2[C@H]2c3c(cc(C)c(OC)c3O)C[C@@H]([C@@H]1O)N2C)OCO4	-92.8% [at 11.3 µM]		
CN(C)C1CCN(C(=O)c2ccc(NC(=O)Nc3ccc(-c4nc(N5CCOCC5)nc(N5CCOCC5)n4)cc3)cc2)CC1		1.58 µM (active)	
c1cc(Nc2cc(C3CC3)[nH]n2)nc(Nc2ccc3nc[nH]c3c2)n1	-94.9%		
Cc1sc2c(c1C)C(c1ccc(Cl)cc1)=NC(CC(N)=O)c1nnc(C)n1-2 (stereo not given)	-23.3%		
Cc1cc(CC(C)C[Si](C)(O[Si](C)(C)C)O[Si](C)(C)C)c(O)c(-n2nc3ccccc3n2)c1 (stereo not given)	-21.7% [at 19 µM]		
COc1ccccc1C(=O)Nc1cc2c(cc1N1CCCCC1)n(C)c(=O)n2C	-21.1%		
Nc1c(Br)cc(Br)cc1CNC1CCC(O)CC1 (stereo not given)	-18.6%		
NC(=O)C1CCCN1C(=O)C(Cc1cnc[nH]1)NC(=O)C1CCC(=O)N1 (stereo not given)		inactive	
[2H]C([2H])([2H])C(O)(CCO[C@@H](C)[C@H]1CC[C@H]2/C(=C/C=C3\C[C@@H](O)C[C@H](O)C3=C)CCC[C@]12C)C([2H])([2H])[2H]	-6.57%		
Nc1ncnc2c1C(=O)N(c1ccc(C3CCC(CC(=O)O)CC3)cc1)CCO2 (stereo not given)	-0.016%		
Cn1c(COP(=O)(NCCBr)NCCBr)cnc1[N+](=O)[O-]	-15%		
CC#CCC(C)[C@H](O)/C=C/[C@@H]1[C@H]2c3cccc(CCCC(=O)O)c3O[C@H]2C[C@H]1O (stereo not given in full)	-5.27%		
Nc1nc2c(c(=O)[nH]1)N1CN(c3ccc(C(=O)N[C@@H](CCC(=O)O)C(=O)O)cc3)CC1CN2 (stereo not given in full)	-83.8%		
Cc1ncc(C[n+]2csc(CCOP(=O)(O)OP(=O)(O)O)c2C)c(N)n1	-1.65% [at 0.702 µM]		
CC[C@@H](Oc1cccc(CN(CCCOc2ccc(OC)cc2)c2nc3ccccc3o2)c1)C(=O)O	-15.3%		
O=C(O)CCCN1CCC(O[C@@H](c2ccc(Cl)cc2)c2ccccn2)CC1	-17.2%		
Cc1[nH]c2ccc(F)cc2c1-c1nc2c3cccnc3c3ncccc3c2[nH]1	-96.1% [at 114 µM]		
O=C(Nc1nccs1)C(c1cc(F)ccc1O)N1Cc2ccccc2C1=O (stereo not given)	-14.9%		
Cc1cc(-c2ccc(N=Nc3c(S(=O)(=O)O)cc4cc(S(=O)(=O)O)cc(N)c4c3O)c(C)c2)ccc1N=Nc1c(S(=O)(=O)O)cc2cc(S(=O)(=O)O)cc(N)c2c1O	2.81%		
CC(=O)O/N=C1/C(c2c(O)[nH]c3cc(Br)ccc23)=Nc2ccccc21		inactive	

SMILES	activity change, negative = inhibition	Potency	outcome
Cc1cc(O)cc2c1[C@]1(C)CC[C@H]3C(C)(C)CCC[C@]3(C)[C@H]1C2			inactive [at 5.25 µM]
CC(C)c1nc(N(C)S(C)(=O)=O)nc(-c2ccc(F)cc2)c1/C=C/[C@@H](O)C[C@@H](O)CC(=O)O		inactive	
CC(=O)N1CCC[C@H]1C(=O)N[C@@H](Cc1cnc[nH]1)C(=O)N[C@@H](CO)C(=O)N[C@@H](CS)C(=O)N[C@@H](CC(N)=O)C(N)=O (Ac-PHSCN-NH2)	-1.41%		
NC(=O)CCC1NC(=O)C(Cc2ccccc2)NC(=O)C(Cc2ccc(O)cc2)NC(=O)CCSSCC(C(=O)N2CCCC2C(=O)NC(CCCN=C(N)N)C(=O)NCC(N)=O)NC(=O)C(CC(N)=O)NC1=O (stereo not given)	-25.4% [at 27.1 µM]		
O=C(NCc1ccc(S(=O)(=O)c2cccc(C(F)(F)F)c2)cc1)c1cnc2[nH]ncc2c1	-97.3%		
Nc1nc(F)nc2c1ncn2C1OC(COP(=O)(O)O)C(O)C1O (stereo not given)	-9.43%		
C/C=C/C[C@@H](C)C(=O)[C@H]1C(=O)N[C@@H](C(C)C)C(=O)N(C)CC(=O)N(C)[C@@H](CC(C)C)C(=O)N[C@@H](C(C)C)C(=O)N(C)[C@@H](CC(C)C)C(=O)N[C@@H](C)C(=O)N[C@H](C)C(=O)N(C)[C@@H](CC(C)C)C(=O)N(C)[C@@H](CC(C)C)C(=O)N(C)[C@@H](C(C)C)C(=O)N1C	-14.4% [at 27.1 µM]		
C[C@]12C=CC(=O)C=C1CCC1C2[C@@H](O)C[C@@]2(C)C1CC[C@]2(O)C(=O)COC(=O)CCC(=O)O (stereo not given in full)	-21.3%		
O=C1CC(c2c[nH]c3ccc(F)cc23)C(=O)N1 (stereo not given)	1.8%		
CCCCC/C=C/C/C=C/CCCCCCCC(=O)O	-0.957%		
COC1CC(C(=O)c2ccc3c(N)ncc(-c4ccc(-c5cnn(C)c5)cc4)c3n2)C1 (stereo not given)		8.91 µM (active)	
CC(=O)OCC(=O)[C@@]1(O)[C@H](C)C[C@H]2[C@@H]3C[C@H](F)C4=CC(=O)C=C[C@]4(C)[C@@]3(F)[C@@H](O)C[C@@]21C		inactive	
CCOC(=N)c1nc2ccc3ncnc(Nc4cc(F)c(F)cc4Cl)c3c2s1	-20.9%		
COc1ccc(-c2oc3ncnc(N)c3c2-c2ccc(NC(=O)Nc3cc(C(F)(F)F)ccc3F)cc2)cc1	0.997%		
CCC(C(=O)O)[C@H]1CC[C@H](C)[C@H]([C@@H](C)[C@H](O)[C@H](C)C(=O)[C@H](CC)[C@H]2OC3(C=C[C@@H](O)[C@]4(CC[C@@](C)([C@H]5CC[C@](O)(CC)[C@H](C)O5)O4)O3)[C@H](C)C[C@@H]2C)O1 (stereo not given in full)		0.794 µM (active)	
CCN(C(=O)c1ccccc1OC)c1cc2c(cc1N1CCNC[C@H]1C)n(C)c(=O)n2C	-9.57%		
OCCOc1ccc(/C(=C(/CCCl)c2ccccc2)c2ccccc2)cc1	-9.9% and -6.02%		
C=C1C(=O)O[C@@H]2[C@H]3O[C@]3(C)CC/C=C(\C)CC[C@@H]12		22.4 µM (active)	
C=C(C)CNc1ccc(C(C)C(=O)O)cc1 (stereo not given)	-20.2%		
CCCCCCC(C)(C)c1cc(O)c2c(c1)OC(C)(C)C1CC=C(CO)C[C@H]21 (stereo not given in full)	-8.86%		
